Experimental findings from the supplement of paper PMC8975748 are described below.

Counter-ions that a name gives are not always drawn.

The test has as its system Saccharomyces cerevisiae BY4741 SeMeCo community. The test is described as follows: z-score of subpopulation abundance vs DMSO median, subpopulation auxotrophic for UM; higher = larger share of this subpopulation than in DMSO controls. The note with it: 10 µM; 24 h; SM minimal medium; subpopulation (auxotrophy): UM. Here is the method:
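Fluorescent four-plasmid SeMeCo (self-establishing metabolically cooperating S. cerevisiae BY4741 community; plasmids pH-mRuby2, pL-mWasabi, pU-eCFP, pM-TagRFP657) was grown 24 h in minimal SM medium with each Selleck FDA-approved drug at 10 µM in 384-well plates. Cells were fixed and imaged by high-content confocal microscopy. For each auxotrophic subpopulation (and the prototroph), a z-score gives the deviation from the DMSO vehicle-control population median.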
For `CN(Cc1ccc(C(C)(C)C)cc1)Cc1cccc2ccccc12` [Butenafine HCl], the “z-score of subpopulation abundance” value was -1.21. In the case of `COc1cc2c(cc1OC)C(=O)C(CC1CCN(Cc3ccccc3)CC1)C2` (stereo not given) [Donepezil HCl], the “z-score of subpopulation abundance” value was -0.48. Next, `CO/N=C(\C(=O)N[C@@H]1C(=O)N2C(C(=O)O)=C(CSC(=O)c3ccco3)CS[C@H]12)c1csc(N)n1` [Ceftiofur]: 0.79; `CN(C)C(=O)COC(=O)Cc1ccc(OC(=O)c2ccc(NC(=N)N)cc2)cc1` [Camostat Mesilate]: -0.43; `Cn1nnc(-c2ccc(-c3ccc(N4C[C@H](COP(=O)(O)O)OC4=O)cc3F)cn2)n1` [Tedizolid Phosphate]: -0.77. Next, `O=C1c2c(O)ccc(O)c2C(=O)c2c(NCCNCCO)ccc(NCCNCCO)c21` [Mitoxantrone 2HCl]: -8.31; `C[C@@H](O)[C@H]1C(=O)N2C(C(=O)[O-])=C(SC3Cn4cnc[n+]4C3)[C@H](C)[C@H]12` (stereo not given in full) [Biapenem]: -0.17; `CN1CCN2c3ncccc3Cc3ccccc3C2C1` (stereo not given) [Mirtazapine]: 0.24. For `CN1[C@@H]2CC[C@H]1C[C@@H](OC(=O)c1c[nH]c3ccccc13)C2` [Tropisetron], the “z-score of subpopulation abundance” value came to 0.48. Regarding `CN1CCOC(c2ccccc2)c2ccccc2C1` (stereo not given) [Nefopam HCl], the “z-score of subpopulation abundance” value was found to be 0.37. Next, `CCc1nn(CCCN2CCN(c3cccc(Cl)c3)CC2)c(=O)n1CCOc1ccccc1` [Nefazodone hydrochloride]: -0.31; `CC(=O)Oc1ccc(C(=C2CCCCC2)c2ccc(OC(C)=O)cc2)cc1` [Cyclofenil]: -0.03; `CC(C)NC(=N)NC(=N)Nc1ccc(Cl)cc1` [Proguanil]: 0.61. Then `Fc1ccc([C@@H]2CCNC[C@H]2COc2ccc3c(c2)OCO3)cc1` [Paroxetine HCl], with -0.16; and `C[N+]1(C)CCC(=C(c2ccccc2)c2ccccc2)CC1` [Diphemanil Methylsulfate], with 0.25; and `CCCCCCCCc1ccc(CCC(N)(CO)CO)cc1` [Fingolimod], with -1.44. Then `Nc1ccc(S(=O)(=O)Nc2cnc3ccccc3n2)cc1` [Sulfaquinoxaline sodium], with 1.56.

Regarding `CCc1c(C)[nH]c2c1C(=O)C(CN1CCOCC1)CC2` (stereo not given) [Molindone hydrochloride], the “z-score of subpopulation abundance” value was -0.67. Then `Cc1ccc(C(=O)C(C)CN2CCCCC2)cc1` (stereo not given) [Tolperisone HCl], with -0.03; and `CN[C@H](CC(C)C)C(=O)N[C@H]1C(=O)N[C@@H](CC(N)=O)C(=O)N[C@H]2C(=O)N[C@H]3C(=O)N[C@H](C(=O)N[C@H](C(=O)O)c4cc(O)cc(O)c4-c4cc3ccc4O)[C@H](O)c3ccc(c(Cl)c3)Oc3cc2cc(c3O[C@@H]2O[C@H](CO)[C@@H](O)[C@H](O)[C@H]2O[C@H]2C[C@](C)(N)[C@H](O)[C@H](C)O2)Oc2ccc(cc2Cl)[C@H]1O` [Vancomycin], with -0.16. As to `Cc1ccc(O)c([C@H](CCN(C(C)C)C(C)C)c2ccccc2)c1` [Tolterodine tartrate], the “z-score of subpopulation abundance” value amounted to 1.04.

As to `CN(C)CCc1c[nH]c2ccc(C[C@H]3COC(=O)N3)cc12` [Zolmitriptan], the “z-score of subpopulation abundance” value was -0.65. Next, `CO[C@H]1C[C@@H]2CC[C@@H](C)[C@@](O)(O2)C(=O)C(=O)N2CCCC[C@H]2C(=O)O[C@H]([C@H](C)C[C@@H]2CC[C@H](n3cnnn3)[C@H](OC)C2)CC(=O)[C@H](C)/C=C(\C)[C@@H](O)[C@@H](OC)C(=O)[C@H](C)C[C@H](C)/C=C/C=C/C=C/1C` [Zotarolimus(ABT-578)]: 7.28. Turning to `CC(C)c1nc(N(C)S(C)(=O)=O)nc(-c2ccc(F)cc2)c1/C=C/[C@@H](O)C[C@@H](O)CC(=O)O` [Rosuvastatin], the “z-score of subpopulation abundance” value worked out at 1. `Cc1cccc(C)c1NC(=O)C1CCCCN1C` (stereo not given) [Mepivacaine]: the “z-score of subpopulation abundance” value is 0.24. For the molecule `O=C(Nc1cccc(C2=NCCN2)c1)Nc1cccc(C2=NCCN2)c1` [Imidocarb dipropionate], the “z-score of subpopulation abundance” value was -0.26.

On to `Cc1nc2n(c(=O)c1CCN1CCC(c3noc4cc(F)ccc34)CC1)CCCC2` [Risperidone], for which the “z-score of subpopulation abundance” value is 0.87.

As for `CN1CC(=O)N2[C@H](c3ccc4c(c3)OCO4)c3[nH]c4ccccc4c3C[C@@H]2C1=O` [Tadalafil], the “z-score of subpopulation abundance” value was -0.26. Turning to `Cc1ccc(Nc2c(F)cccc2Cl)c(CC(=O)O)c1` [Lumiracoxib], the “z-score of subpopulation abundance” value is -0.4. Turning to `CO/N=C(\C(=O)N[C@@H]1C(=O)N2C(C(=O)O)=C(CSc3nc(C)c(CC(=O)O)s3)CS[C@H]12)c1csc(N)n1` [Cefodizime Sodium], the “z-score of subpopulation abundance” value came out at 0.34. Turning to `CCCCCNC(=N)N/N=C/c1c[nH]c2ccc(OC)cc12` [Tegaserod Maleate], the “z-score of subpopulation abundance” value was -0.55. With `CC[C@H](C)C(=O)O[C@H]1CCC=C2C=C[C@H](C)[C@H](CC[C@@H]3C[C@@H](O)CC(=O)O3)[C@H]21` [Mevastatin], the “z-score of subpopulation abundance” value was determined as 0.52. For the molecule `Clc1ccc(CCC(Cn2ccnc2)Sc2c(Cl)cccc2Cl)cc1` (stereo not given) [Butoconazole], the “z-score of subpopulation abundance” value is 0.29. Next, `C=CCc1ccc(O)c(-c2ccc(O)c(CC=C)c2)c1` [Honokiol]: -1.43; `O=C(O[C@H]1CN2CCC1CC2)N1CCc2ccccc2[C@@H]1c1ccccc1` [Solifenacin succinate]: 1.06; `Nc1ccc(S(=O)(=O)Nc2ccnn2-c2ccccc2)cc1` [Sulfaphenazole]: 0. Consider `C=CCCCCCCCCC(=O)[O-].C=CCCCCCCCCC(=O)[O-].[Zn+2]` [Zinc Undecylenate], for which the “z-score of subpopulation abundance” value is -2.31. `O=C1CN(/N=C/c2ccc(-c3ccc([N+](=O)[O-])cc3)o2)C(=O)N1` [Dantrolene sodium hemiheptahydrate]: the “z-score of subpopulation abundance” value was -3.9. Then `C=C[C@H]1CN2CC[C@H]1C[C@H]2[C@H](O)c1ccnc2ccc(OC)cc12` [Quinine HCl Dihydrate], with 1.09. Consider `CC1(C)S[C@@H]2[C@H](NC(=O)[C@H](N)c3ccccc3)C(=O)N2[C@H]1C(=O)OCOC(=O)[C@@H]1N2C(=O)C[C@H]2S(=O)(=O)C1(C)C` [Sultamicillin Tosylate], for which the “z-score of subpopulation abundance” value was found to be 0.25.
